Data taken from PubChem BioAssay (NCI).
Compounds without any hit were thinned out: in the full panel of roughly 79,000, 15% have a hit. Rule as the data show it: active = growth inhibition above about 70%; inactive = the rest. Where a SMILES comes first, the peptide text is derived from it. [ ]: non-standard residue; d: D form. ΔPro = O=C(O)[CH]1C=CCN1

Experiments:
[1] = NCI Yeast Anticancer Drug Screen. Data for the rad50 strain (AID 155);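 also: 0% = growth of vehicle-only cultures of the same strain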; conditions: S. cerevisiae rad50 strain growth inhibition; at 50.0 µM; active compounds read high
Outline: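 DNA repair mutant yeast, compound exposure, growth read-out; inhibition is taken relative to vehicle.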

[2] = NCI Yeast Anticancer Drug Screen. Data for the mec2-1 strain (AID 157); conditions: S. cerevisiae mec2-1 strain, at 50.0 µM, active compounds read high
Outline: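 Each compound was tested on mec2-1 yeast, a strain altered in DNA damage repair or cell cycle control. Growth inhibition is reported relative to vehicle.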

[3] = NCI Yeast Anticancer Drug Screen. Data for the sgs1 mgt1 strain (AID 161);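 also: 0% = growth of cultures given vehicle only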; conditions: S. cerevisiae sgs1 mgt1 strain, at 50.0 µM, active compounds read high
Outline: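 Test agents were incubated with a DNA-repair-mutant yeast strain. Growth was then read and compared against vehicle-treated controls.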

[4] = NCI Yeast Anticancer Drug Screen. Data for the cln2 rad14 strain (AID 165);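 also: 0% = growth equal to vehicle treated cultures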; conditions: S. cerevisiae cln2 rad14 strain, at 50.0 µM, active compounds read high
Outline: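 Test compounds were added to cln2 rad14 yeast cultures; inhibition of growth was then determined by comparison with vehicle treatment.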

[5] = NCI Yeast Anticancer Drug Screen. Data for the bub3 strain (AID 167); conditions: S. cerevisiae bub3 mutant strain, at 50.0 µM, active compounds read high
Outline: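 In this screen, a yeast mutant lacking normal mitotic checkpoint function is challenged with compound. Relative growth versus vehicle gives the inhibition value.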

[6] = NCI Yeast Anticancer Drug Screen. Data for the mlh1 rad18 strain (AID 175); conditions: S. cerevisiae mlh1 rad18 strain growth inhibition; at 50.0 µM; active compounds read high
Outline: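 Inhibition values reflect reduced growth of mutant yeast versus vehicle-treated controls following compound exposure; the mutations affect DNA damage repair.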

Measured: growth inhibition

COCCOCc1nc(C#N)c(N)o1
inactive: [1] -6.6% | [2] 2.6% | [3] -36% | [4] 13.8% | [5] -24% | [6] -66.2%

CS(=O)(=O)OCC1C2CCC(CC2)C1COS(C)(=O)=O (stereo not given)
inactive: [1] 4.5% | [2] 17.3% | [3] 10.2% | [4] -15.8% | [5] -13.2% | [6] -11.5%

C=CCn1c(=O)cc[nH]c1=S
inactive: [1] -11.6% | [2] -13.2% | [3] -24.7% | [4] 3.4% | [5] -1.05% | [6] -21.2%

CCCCCCC(=O)/C=C/c1ccc(OC)cc1
inactive: [1] -12.5% | [2] -6.55% | [3] -14% | [4] 3.6% | [5] -11.6% | [6] -16.1%

O=C(O)CCC(=O)Nc1cccc(C(F)(F)F)c1
inactive: [1] -5.9% | [2] 3.4% | [3] -3.15% | [4] -0.55% | [5] 15.2% | [6] 4.3%

CN(C)c1ccc(/C=C(\NC(=O)c2ccccc2)c2nn(C)c(=O)o2)cc1
inactive: [1] -15.8% | [2] -4.8% | [3] -11.1% | [4] -20.9% | [5] -1.4% | [6] -22.6%

S=c1nc[nH]c2c1ncn2Cc1ccccc1
inactive: [1] 5.55% | [2] 4.25% | [3] -14.3% | [4] 1.3% | [5] 4.9% | [6] 2.35%

CC1C/C(=C\c2ccccc2)C(=O)/C1=C/c1ccccc1 (stereo not given)
inactive: [1] -3.6% | [2] 17.4% | [3] 7.3% | [4] -6.4% | [5] -2.75% | [6] -15.9%

CCOP(=O)(OCC)C(C(=O)OC)C(=O)C(=O)Nc1c(C)cc(Br)cc1C (stereo not given)
inactive: [1] -42.1% | [2] -17.2% | [3] -23.9% | [4] -1.8% | [5] -3.85% | [6] -17.6%

COc1ccc(C(=O)C(C)(CCC#N)CCC#N)cc1
inactive: [1] -10.3% | [2] -6.3% | [3] 3.25% | [4] -44.6% | [5] 14.3% | [6] 2.3%

Cc1ncc([N+](=O)[O-])n1CCNC(=O)CCn1ccnc1[N+](=O)[O-]
inactive: [1] 10.2% | [2] -43.7% | [3] -49.6% | [4] 1.1% | [5] -18.7% | [6] -22.9%

CCCCCC(=O)Nc1cc(S(=O)(=O)O)cc2cc(S(=O)(=O)O)cc(O)c12
inactive: [1] -24.1% | [2] -15.2% | [3] -8.85% | [4] 10.7% | [5] -9.85% | [6] -7.7%

C[N+](C)(C)C12CCC(CC1)C1([N+](C)(C)C)CCC2CC1
inactive: [1] 4.2% | [2] 21.4% | [3] 17.2% | [4] -10.2% | [5] 4.45% | [6] 22.1%

O=C(O)C1C=CCN1C(=O)C1C=CCN1C(=O)C1C=CCN1 (stereo not given) (H-[ΔPro]-[ΔPro]-[ΔPro]-OH; configuration not given here)
inactive: [1] -68.7% | [2] -38.6% | [3] -25.5% | [4] 0.05% | [5] 0.25% | [6] -31.5%

CCC(=O)Oc1cccc2ccccc12
inactive: [1] -14.4% | [2] -26.9% | [3] -14.8% | [4] -14.3% | [5] -24.9% | [6] -8.05%

CCCCOC(=O)NC(=O)c1cc2cc(I)cc(I)c2oc1=O
inactive: [1] 3.45% | [2] 5.8% | [3] -7.75% | [4] -50.2% | [5] -10.6% | [6] 17.6%

NC(=O)N/N=C/C(Cc1ccccc1)=N/OCc1ccccc1
inactive: [1] -6.9% | [2] -1.8% | [3] -0.45% | [4] -17.6% | [5] 16.4% | [6] -1.75%

CCOC(=O)N1CCN(P(=O)(c2ccccc2)N2CCN(C(=O)OCC)CC2)CC1
inactive: [1] 7.35% | [2] -28.4% | [3] 1.85% | [4] -31.6% | [5] -0.75% | [6] 9.85%

COc1ccc(C(=O)C/C(=N\N(C(=O)c2ccc(OC)cc2)c2ccccc2)c2ccc(OC)cc2)cc1
inactive: [1] 13.6% | [2] -24.8% | [3] 9.9% | [4] -21.1% | [5] -9.85% | [6] 6.5%

CC(C)(C)S(=O)(=O)CCCCl
inactive: [1] 12.8% | [2] -13.9% | [3] -1.65% | [4] -8.5% | [5] 13.2% | [6] 13.5%
